Our source for the Potency, viability change, negative = cytotoxic and activity change, negative = cytotoxicity values is PubChem BioAssay (Tox21).

A short description of test [1]: cAMP Responsive Elements (CRE) small molecule antagonists, cell-based qHTS assay: qHTS cell viability counter screen (AID 2060913). Also: nearly all actives have a fitted effect of over 40% in size. Particulars: CRE-bla HEK293T viability, CellTiter-Glo luminescence, 5 h; series mostly up to 92.4 µM. In a few lines: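 CRE-bla HEK293T cells were seeded in assay medium with 10% dialyzed FBS, incubated 18 hrs at 37 C, then exposed to compounds plus 0.25 uM final NKH477 for 3 hrs. Viability was read by CellTiter-Glo luminescence after 30 min, in the same wells.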

Test [2] is described as follows: cAMP Responsive Elements (CRE) small molecule agonists, cell-based qHTS assay: qHTS cell viability counter screen (AID 2060914). Also: nearly all actives have a fitted effect of over 50% in size. The note with it: CRE-bla HEK293T viability, CellTiter-Glo luminescence, 5 h; series mostly up to 92.4 µM. In a few lines: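 Luminescence read-out (CellTiter-Glo, 30 min RT) of ATP-based viability in CRE-bla HEK 293T cells, run in the same wells as the β-lactamase reporter assay after 3 h compound treatment at 37 °C.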
For orientation: In qHTS, concentration-response curves come from the screen itself.

Results filed as inconclusive are left out. A number with no mark means an inactive call. Calls of active or inactive are those of the source. Calls follow the shape of the dose curve; as a rule, active = well fitted cell-killing curve with a large enough effect in the repeat runs; inconclusive = weak or mixed curves, or effect the other way; inactive = flat fitted curve, though single readings scatter.
% is scaled to controls: 0 for no effect and ±100 for the full control effect; potency is read from the fitted curve at half-maximal effect.

Take `CC(=O)O[C@@H]1C(=O)O[C@@H]2[C@H]1OC(=O)[C@@H]2OC(C)=O`: the Potency entry in test [1] and in test [2] was “inactive” in each case.

Turning to `C[C@H]1COc2c(C3(N)CC3)c(F)cc3c(=O)c(C(=O)O)cn1c23`, the Potency result in test [1] and in test [2] was “inactive” each time.

As for `NC(=O)NNc1ccccc1`, the Potency entry in test [1] and in test [2] was “inactive” throughout.

In the case of `Cc1cc(O)c(C(C)(C)C)cc1C(C)(C)C`, the Potency in test [1] is 43.3 µM (active); in test [2] it was 48.6 µM (active).

Regarding `CN(C)/N=N/c1nc[nH]c1C(N)=O`, the Potency entry in test [1] and in test [2] was “inactive” throughout.

For the compound `CC(=O)Oc1cc2c(s1)CCN(C(C(=O)C1CC1)c1ccccc1F)C2` (stereo unspecified), the Potency result in test [1] and in test [2] was “inactive” each time.

In the case of `C=C(C)C(=O)NCCC[N+](C)(C)C`, the Potency entry in test [1] and in test [2] was “inactive” each time.

In the case of `O=C1CCC(=O)O1`, the Potency entry in test [1] and in test [2] was “inactive” in each case.

For the compound `O=C1c2ccccc2C(=O)c2c(O)ccc(O)c21`, the Potency entry in test [1] and in test [2] was “inactive” throughout.

For the compound `Cc1c(C)c2c(c(C)c1O)CC[C@@](C)(CCC[C@H](C)CCC[C@H](C)CCCC(C)C)O2`, the Potency result in test [1] and in test [2] was “inactive” in each case.

`Cc1ccccc1Br`: the Potency entry in test [1] and in test [2] was “inactive” in each case.

Consider `CN1C(=O)CC(c2ccccc2)C1=O` (stereo unspecified), for which the Potency result in test [1] and in test [2] was “inactive” in each case.

With `Nc1cc([N+](=O)[O-])cc(Cl)c1O`, the Potency result in test [1] and in test [2] was “inactive” in each case.

In the case of `C[Si](C)(C)O[Si](C)(C)O[Si](C)(C)C`, the Potency result in test [1] and in test [2] was “inactive” in each case.

Consider `COCc1nnc(-c2ccc[n+]([O-])c2)n1-c1c(Cl)c(Cl)cc2[nH]c(=O)c(=O)[nH]c12`, for which the Potency result in test [1] and in test [2] was “inactive” each time.

In the case of `Nc1ccc(S(=O)(=O)Nc2ccnn2-c2ccccc2)cc1`, the viability change, negative = cytotoxic in test [1] is 5.89% [at 18.9 µM]. The activity change, negative = cytotoxicity in test [2] is 8.29% [at 18.9 µM].

As for `Cc1cccc(C)c1NC(=O)CN1CCCCCC1`, the Potency result in test [1] and in test [2] was “inactive” each time.

Regarding `COc1c(C)c2c(c(O)c1C/C=C(\C)CCC(=O)O)C(=O)OC2`, the Potency entry in test [1] and in test [2] was “inactive” each time.

For `CCOCCOCCOCC`, the Potency entry in test [1] and in test [2] was “inactive” each time.

On to `FC(F)(F)c1ccc(Cl)c(Cl)c1`, for which the Potency entry in test [1] and in test [2] was “inactive” each time.

Turning to `CC(=O)O[C@@H]1C[C@@H]2CC[C@@]1(C)C2(C)C`, the Potency result in test [1] and in test [2] was “inactive” each time.

`C=C(C)C(=O)OCC[N+](C)(C)C`: the Potency result in test [1] and in test [2] was “inactive” each time.

On to `CC1(C)S[C@@H]2[C@H](N=CN3CCCCCC3)C(=O)N2[C@H]1C(=O)O`, for which the Potency result in test [1] and in test [2] was “inactive” in each case.

For the compound `CCOC(=O)COc1ccc2c(C)c(CCN(CC)CC)c(=O)oc2c1Cl`, the Potency entry in test [1] and in test [2] was “inactive” throughout.

On to `CNS(=O)(=O)c1cc(C(=O)N2CCC(CCN3C4CCC3CC(n3c(C)nc5ccccc53)C4)(c3cccc(F)c3)CC2)c(Cl)cc1F` (stereo unspecified), for which the Potency result in test [1] and in test [2] was “inactive” each time.

Turning to `CN(C)C`, the Potency result in test [1] and in test [2] was “inactive” throughout.

As to `C=C[Si](C)(C)Cl`, the viability change, negative = cytotoxic in test [1] is -0.015% [at 8.39 µM]. The activity change, negative = cytotoxicity in test [2] was -1.19% [at 8.39 µM].

As to `CC(C)(C)N(CCO)CCO`, the Potency entry in test [1] and in test [2] was “inactive” each time.

For the compound `CCCC(=O)OC`, the Potency result in test [1] and in test [2] was “inactive” in each case.

Turning to `NC(N)=Nc1nc(CSCC/C(N)=N/S(N)(=O)=O)cs1`, the Potency result in test [1] and in test [2] was “inactive” in each case.

For `NC(=S)N/N=C/c1cccnc1`, the Potency result in test [1] and in test [2] was “inactive” throughout.

Consider `C=CC(=O)OCCCl`, for which the Potency result in test [1] and in test [2] was “inactive” in each case.

Turning to `CC(C)(C)C(=O)Oc1ccc(S(=O)(=O)Nc2ccccc2C(=O)NCC(=O)O)cc1`, the Potency result in test [1] and in test [2] was “inactive” throughout.

Consider `CC[C@H]1OC(=O)[C@H](C)[C@@H](O[C@H]2C[C@@](C)(OC)[C@@H](O)[C@H](C)O2)[C@H](C)[C@@H](O[C@@H]2O[C@H](C)C[C@H](N(C)C)[C@H]2O)[C@](C)(O)C[C@@H](C)/C(=N\OCOCCOC)[C@H](C)[C@@H](O)[C@]1(C)O`, for which the Potency entry in test [1] was “inactive”. For the same compound, in test [2], the Potency was 36 µM (active).

In the case of `CN(C(=O)CCCOc1ccc2[nH]c(=O)ccc2c1)C1CCCCC1`, the Potency entry in test [1] and in test [2] was “inactive” throughout.

Turning to `CNC(=S)N(C)C`, the Potency result in test [1] and in test [2] was “inactive” in each case.

As to `CO[Si](CCCOCC1CO1)(OC)OC` (stereo unspecified), the Potency result in test [1] and in test [2] was “inactive” each time.

Turning to `CN1Cc2cc(C(=O)N3CCC(C4CCNCC4)CC3)ccc2NC(CC(=O)O)C1=O` (stereo unspecified), the Potency entry in test [1] and in test [2] was “inactive” in each case.

As to `Cc1ccc2c(n1)Oc1ccc(C(C)C(=O)OCC(=O)N(C)C)cc1C2` (stereo unspecified), the Potency entry in test [1] and in test [2] was “inactive” each time.

As to `C#CC(C)N(C)C(=O)Nc1ccc(Cl)cc1` (stereo unspecified), the Potency entry in test [1] and in test [2] was “inactive” in each case.

Consider `CCO[Si](C)(CCCOCC1CO1)OCC` (stereo unspecified), for which the Potency result in test [1] and in test [2] was “inactive” each time.

Consider `Nc1ccccc1N`, for which the Potency entry in test [1] and in test [2] was “inactive” throughout.

Take `c1ccc2occc2c1`: the Potency result in test [1] and in test [2] was “inactive” each time.

Take `CCC(Cc1c(I)cc(I)c(N)c1I)C(=O)O` (stereo unspecified): the Potency entry in test [1] and in test [2] was “inactive” each time.

For the compound `NCCN1CCOCC1`, the Potency entry in test [1] and in test [2] was “inactive” throughout.

Take `C=C[Si](OCCOC)(OCCOC)OCCOC`: the Potency entry in test [1] and in test [2] was “inactive” each time.

In the case of `CCC(=O)c1ccc(O)cc1`, the Potency entry in test [1] and in test [2] was “inactive” in each case.

On to `O=C[C@H](O)[C@@H](O)[C@H](O)[C@H](O)CO`, for which the Potency entry in test [1] and in test [2] was “inactive” in each case.
